Results on 15 compounds are retold here after PubChem BioAssay.

Test [1] concerns TRPC4 beta (transient receptor potential cation channel C4), mouse. The test can be described thus: TRPC4 cation channel opening, retest – cell-based, Fluo4 calcium, HEK293 TRPC4beta/mu-opioid, duplicates, 10 µM, confirmation (AID 2426;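 active means fluorescence ratio normalized to control raised more than 50% in primary screen plus both repeat runs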). As to conditions: Fluo4 calcium fluorescence, at 10 µM; hits give high values.
Test [2] concerns transient receptor potential cation channel C4 beta (TRPC4), mouse. Put plainly: TRPC4 cation channel opening, second retest – cell-based, second round, Fluo4, HEK293 TRPC4beta/mu-opioid, 1 µM, confirmation (AID 2461;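 active means primary screen active and over 50% activation in each of two duplicate runs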). The conditions noted are these: Fluo4 calcium fluorescence, at 1 µM; hits give high values.
Test [3] concerns TRPC4 (transient receptor potential cation channel C4 beta), mouse. Put plainly: potentiation of DAMGO EC20 TRPC4 response – cell-based, second round, Fluo-4, HEK293 TRPC4beta/mu-opioid, 1 µM, confirmation (AID 2554;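 active means primary screen hit whose fluorescence ratio, in both repeats, exceeds the weak agonist control mean by 3 SD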). The conditions noted are these: DAMGO EC20, Fluo-4 calcium flux, at 1 µM; hits give high values.
In test [4] the test system is TRPC4 beta (transient receptor potential cation channel C4), mouse. Put plainly: potentiation of DAMGO EC20 TRPC4 response – cell-based, Fluo-4, HEK293 TRPC4beta/mu-opioid, confirmation (AID 2555;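 active means primary screen hit whose calcium fluorescence ratio, in both repeats, exceeds the weak agonist control mean by 3 SD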). As to conditions: DAMGO EC20, Fluo-4 calcium flux, at 10 µM; hits give high values. On the technique in general: A change in cytosolic calcium serves as a functional read-out for many receptors and channels.

The target in test [5] is Short transient receptor potential channel 4 (Mus musculus) (UniProt Q9QUQ5). The test can be described thus: blockers of DAMGO-evoked TRPC4 calcium flux – cell-based, Fluo4, HEK293 TRPC4beta/mu-opioid, confirmation (AID 2636;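 active means calcium signal cut by more than 3 SD below the full-agonist control yet still positive, in both repeats and the earlier primary screen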). The conditions noted are these: at 10 µM; hits give high values.
The target is the same in test [6]. The test can be described thus: blockers of DAMGO-evoked TRPC4 calcium flux – cell-based, second round, Fluo4, HEK293 TRPC4beta/mu-opioid, 1 µM, confirmation (AID 2637;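 active means calcium signal ratio cut to more than 3 SD under the fully stimulated control mean yet still positive, in both repeats and the primary screen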;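 on inhibition: percent of integrated ratio relative to wells lacking test compound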). As to conditions: at 1 µM; hits give high values.
The target is the same in test [7]. Put plainly: calcium entry via TRPC4 opening agents – cell-based, HEK293 TRPC4/mu-opioid, Fluo-4 calcium, dose response (AID 434937;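 active means primary screen activator hit with a dose response curve and TRPC4 channel activation at any tested dose; inactive means no activation, no dose response, or not a primary hit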).
For test [8] the target is unchanged. Put plainly: potentiation of DAMGO-evoked TRPC4 calcium signal – cell-based, HEK293 TRPC4/mu-opioid, Fluo-4 calcium, EC20 DAMGO, dose response (AID 434941;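 active means earlier screen potentiator hit that boosts the TRPC4 ion channel at some dose, with a dose response; inactive means no potentiation, no dose response, or not a prior hit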;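 further: calcium entry triggered by an EC20 dose of DAMGO at the co-expressed mu-opioid receptor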).
Test [9] addresses Short transient receptor potential channel 6 (Mus musculus) (UniProt Q61143). The test can be described thus: TRPC6 blockade by TRPC4 inhibitor hits – cell-based, HEK293, membrane potential dye, duplicate, selectivity assay for TRPC4 inhibitor project, confirmation (AID 434948;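 active means active in primary screen and both duplicates, each dropping signal beyond three positive-control SD with fluorescence still positive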). As to conditions: HEK293 TRPC6, membrane potential dye fluorescence, at 10 µM, stimulated with maximal-effect acetylcholine; hits give high values.

For test [10] the target is unchanged. Put plainly: TRPC6 opening by TRPC4 activator hits – cell-based, HEK293, membrane potential dye, duplicate, selectivity assay for TRPC4 activator project, confirmation (AID 434950;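 active means membrane potential signal rise above negative control mean plus 3 SD in both duplicates, also active in the earlier TRPC4 screen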;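 on activation: 0% = buffer only wells and 100% = acetylcholine maximal-effect wells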). The conditions noted are these: HEK293 TRPC6, membrane potential fluorescence, at 10 µM; activation: hits give high values; outcome: activation.
For test [11] the target is unchanged. The test can be described thus: positive modulators of mouse TRPC6 channel – HEK293 cells, membrane potential dye, duplicate, selectivity assay for TRPC4 potentiator project, confirmation (AID 434952). The conditions noted are these: HEK293 TRPC6, membrane potential dye fluorescence, at 10 µM, maximal acetylcholine added after compound; hits give high values.
The target in test [12] is Short transient receptor potential channel 4 (Mus musculus) (UniProt Q9QUQ5). The test can be described thus: calcium flux activators in TRPC4/5HT1a cells, counter-screen for TRPC4 activator project, cell-based, second counter screen, HEK293 TRPC4/5HT1a, Fluo-4 (AID 434977;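 active means calcium signal rise above buffer-control mean plus 5 SD in both duplicates, and also a hit in the primary screen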). The conditions noted are these: Fluo-4 calcium flux, at 10 µM; hits give high values.
A short description of test [13]: serotonin-gated TRPC4 signal block – cell-based, second counter screen, HEK293 TRPC4/5HT1a, Fluo-4, counter-screen for TRPC4 inhibitor project, confirmation (AID 434978;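 active means primary screen active whose calcium signal fell more than 3 SD beyond the full-serotonin control mean in both duplicate plates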;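 on outcome: serotonin given first at submaximal then at maximal dose after compound preincubation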). The conditions noted are these: Fluo-4 calcium flux, at 10 µM, serotonin added to trigger calcium flux; hits give high values. Background: The purpose of a counterscreen is to sort out artefacts and off-target activity.

Test [14] relates to TRPC4 (mouse), co-expressed with 5HT1a in HEK293. Put plainly: enhancement of serotonin-evoked TRPC4 response – cell-based, second counter screen, HEK293 TRPC4/5HT1a, Fluo-4, counter-screen for TRPC4 potentiator project, confirmation (AID 434979;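 active means signal rise over 3 SD above mean of control wells given weak agonist, in both repeats and first screen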). The conditions noted are these: Fluo-4 calcium flux, at 10 µM, serotonin added at its EC20 dose; hits give high values.
The nature of test [15]: nonspecific calcium rise without TRPC4 – cell-based, HEK293 mu-opioid receptor line, counter-screen for TRPC4 activator project, confirmation (AID 449723;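 active means hit in primary screen, with calcium signal over 5 SD above buffer well mean in both duplicates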;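 further: counter screen cells carry the mu-opioid receptor alone and lack TRPC4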). As to conditions: HEK293 mu-opioid cells, Fluo-4 calcium fluorescence, at 10 µM; hits give high values.
Test [16] can be described thus: nonspecific potentiation of DAMGO calcium response – cell-based, HEK293 mu-opioid receptor line, counter-screen for TRPC4 allosteric potentiator project, confirmation (AID 449724;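 active means calcium signal rise more than 3 SD above the low-dose agonist control mean, in both duplicate plates and the primary screen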;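 further: HEK293 cells carrying mu-opioid receptor only with no TRPC4 channel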). As to conditions: HEK293 mu-opioid receptor cells, Fluo-4 calcium flux, at 10 µM, compound added before EC20 DAMGO stimulus; hits give high values.

Structures are written as SMILES. For part of these data: Potency and affinity values are given separately. Activity calls are given as the source filed them.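 How the source made its calls, unless noted: active means compound raising the membrane signal above positive-control mean plus 3 SD in both repeats, and a primary screen hit; inactive means the rest.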

Sequence of Short transient receptor potential channel 6 (Mus musculus) (Q61143 whole entry, looked up): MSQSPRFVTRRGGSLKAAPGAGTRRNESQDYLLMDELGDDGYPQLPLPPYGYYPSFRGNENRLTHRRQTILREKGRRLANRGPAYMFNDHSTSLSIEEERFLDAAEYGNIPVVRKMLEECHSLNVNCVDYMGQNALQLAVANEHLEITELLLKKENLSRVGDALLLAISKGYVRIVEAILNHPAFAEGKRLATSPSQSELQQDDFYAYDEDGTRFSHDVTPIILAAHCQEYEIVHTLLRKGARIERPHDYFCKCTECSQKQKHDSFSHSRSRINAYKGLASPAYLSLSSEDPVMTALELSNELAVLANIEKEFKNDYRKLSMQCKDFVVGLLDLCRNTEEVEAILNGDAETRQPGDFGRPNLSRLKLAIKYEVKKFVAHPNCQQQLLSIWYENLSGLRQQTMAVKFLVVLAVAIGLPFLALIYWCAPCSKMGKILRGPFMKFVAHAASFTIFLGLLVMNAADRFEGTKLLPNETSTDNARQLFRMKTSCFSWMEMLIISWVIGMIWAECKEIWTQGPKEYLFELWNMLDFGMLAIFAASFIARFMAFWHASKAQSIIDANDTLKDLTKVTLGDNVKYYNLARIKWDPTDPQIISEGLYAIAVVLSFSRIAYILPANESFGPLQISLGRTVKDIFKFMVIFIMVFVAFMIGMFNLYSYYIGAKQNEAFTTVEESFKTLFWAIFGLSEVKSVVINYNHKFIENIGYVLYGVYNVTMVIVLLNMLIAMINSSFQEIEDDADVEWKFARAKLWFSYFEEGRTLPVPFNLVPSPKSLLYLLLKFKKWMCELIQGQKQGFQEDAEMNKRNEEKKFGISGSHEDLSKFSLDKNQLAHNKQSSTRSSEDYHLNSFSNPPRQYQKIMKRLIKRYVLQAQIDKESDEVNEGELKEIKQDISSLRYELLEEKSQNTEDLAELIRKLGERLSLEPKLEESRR
Sequence of Short transient receptor potential channel 4 (Mus musculus) (Q9QUQ5 whole entry, looked up): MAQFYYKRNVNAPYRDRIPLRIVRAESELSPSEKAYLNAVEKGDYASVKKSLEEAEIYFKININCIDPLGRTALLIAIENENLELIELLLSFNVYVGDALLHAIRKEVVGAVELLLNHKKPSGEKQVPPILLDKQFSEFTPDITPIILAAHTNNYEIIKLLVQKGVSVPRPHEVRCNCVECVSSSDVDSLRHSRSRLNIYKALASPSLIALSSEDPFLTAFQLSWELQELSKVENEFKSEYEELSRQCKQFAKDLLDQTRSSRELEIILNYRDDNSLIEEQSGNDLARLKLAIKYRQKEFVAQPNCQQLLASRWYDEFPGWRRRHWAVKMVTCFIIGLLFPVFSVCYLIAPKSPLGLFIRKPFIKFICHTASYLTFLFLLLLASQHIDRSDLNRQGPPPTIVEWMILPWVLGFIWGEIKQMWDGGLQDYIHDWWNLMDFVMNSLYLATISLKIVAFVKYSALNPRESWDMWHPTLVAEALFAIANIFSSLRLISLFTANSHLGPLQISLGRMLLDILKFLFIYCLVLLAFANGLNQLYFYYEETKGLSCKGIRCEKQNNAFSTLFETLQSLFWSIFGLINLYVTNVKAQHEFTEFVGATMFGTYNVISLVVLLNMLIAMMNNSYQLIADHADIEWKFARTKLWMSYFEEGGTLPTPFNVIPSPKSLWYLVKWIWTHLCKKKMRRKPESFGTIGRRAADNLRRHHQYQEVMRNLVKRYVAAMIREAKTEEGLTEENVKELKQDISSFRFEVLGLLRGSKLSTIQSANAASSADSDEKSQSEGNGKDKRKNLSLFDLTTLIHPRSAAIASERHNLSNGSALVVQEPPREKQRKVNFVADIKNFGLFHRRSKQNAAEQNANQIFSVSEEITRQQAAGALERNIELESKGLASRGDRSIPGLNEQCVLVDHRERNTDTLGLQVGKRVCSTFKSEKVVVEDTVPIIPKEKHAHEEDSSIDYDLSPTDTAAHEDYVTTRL

With `CCOc1ccc(NC(=O)c2c[nH]n3c(=O)cc(C4CCN(C(=O)OC(C)(C)C)CC4)nc23)cc1`, the result in test [1], in [2], in [3], in test [4], in [6] and in [7] was inactive. Further, the outcome in [8], in test [9], in test [10], in [11], in test [12] and in [14] was inactive. Also, the outcome in test [15] and in [16] was inactive. The inhibition (as a rule, the percentage by which the read-out fell short of the control) was 50% (active) in [5] and 43.4% (active) in [13].
For the compound `Cc1ccc(NC(=O)CN2CCc3ccccc3C2)cc1S(=O)(=O)N1CCOCC1`, the result in [1], in [2], in test [3], in test [4], in test [7] and in [8] was inactive. In addition, the result in test [9], in test [11], in [12], in test [13], in test [14] and in test [15] was inactive. Also, the result in [16] was inactive. The inhibition in [5] is 92% (active); in [6], 46% (active). In addition, in test [10], the activation was 30.5% (active).
On to `COCCn1c(SCc2ccccc2F)nc2ccccc2c1=O`, for which the outcome in [1], in test [2], in [3], in test [4], in test [6] and in test [7] was inactive. The outcome in test [8], in test [9], in [10], in [11], in test [12] and in test [14] was inactive. Besides, the result in test [15] and in test [16] was inactive. Further, the inhibition in test [5] is 88% (active); in [13], 20.8% (active).
Turning to `Cc1cc(N2CCCCC2)nc2ccccc12`, the result in test [1], in test [2], in test [3], in [4], in [7] and in test [8] was inactive. The compound was called inactive in [9], in test [10], in test [11], in test [12], in test [14] and in test [15]. For the same compound, the outcome in [16] was inactive. Moreover, the inhibition is 83% (active) in test [5], 40% (active) in test [6] and 28.5% (active) in test [13].
For the compound `CC1CCCCN1CCCNC(=O)c1nn(C)c2c1CSc1ccccc1-2` (stereo not given), the result in test [1], in test [2], in test [3], in test [4], in test [6] and in test [7] was inactive. The result in test [8], in [9], in [10], in test [11], in test [12] and in test [13] was inactive. In addition, the result in test [14], in test [15] and in [16] was inactive. Besides, the inhibition in [5] is 94% (active).
For the compound `COc1ccc([N+](=O)[O-])cc1NCc1ccco1`, the result in test [1], in [2], in test [3], in test [4], in [6] and in [7] was inactive. The result in [8], in test [9], in test [10], in test [11], in test [12] and in [13] was inactive. Besides, the result in [14], in test [15] and in [16] was inactive. In addition, the inhibition in [5] is 69% (active).
For the compound `Cc1ccc(Cn2c(=N)n(CC(O)c3ccco3)c3ccccc32)cc1` (stereo not given), the result in test [1], in [2], in test [3], in [4], in test [7] and in test [8] was inactive. For the same compound, the compound was called inactive in test [10], in test [11], in test [12], in test [14], in [15] and in test [16]. The inhibition in test [5] was 94% (active); in test [6] it was 63% (active); in test [9], 37% (active); in [13], 17.1% (active).
In the case of `OCC1(Cc2ccccc2)CCCN(Cc2cnn(-c3ccccc3)c2)C1` (stereo not given), the outcome in test [1], in test [2], in test [3], in [4], in [7] and in [8] was inactive. For the same compound, the compound was classed as inactive in [9], in test [10], in test [11], in test [12], in test [14] and in test [15]. In addition, the outcome in [16] was inactive. Moreover, the inhibition is 91% (active) in test [5], 42% (active) in test [6] and 36.1% (active) in test [13].
Turning to `CCCCN=C(Nc1ccc(Cl)cc1)c1cccnc1`, the outcome in [1], in [2], in test [3], in [4], in test [7] and in test [8] was inactive. The outcome in test [9], in [10], in test [11], in test [12], in test [13] and in [14] was inactive. For the same compound, the result in [15] and in [16] was inactive. The inhibition is 82% (active) in test [5] and 54% (active) in test [6].
Turning to `O=[N+]([O-])c1ccc(CN2CCN(Cc3c[nH]c4ccccc34)CC2)cc1`, the outcome in [1], in test [2], in test [3], in [4], in [6] and in test [7] was inactive. Besides, the outcome in [8], in test [9], in [10], in [11], in [12] and in [14] was inactive. In addition, the result in [15] and in [16] was inactive. Besides, the inhibition in test [5] was 83% (active); in test [13], 28.9% (active).
For the compound `c1ccc(CNc2c3ccccc3nc3ccccc23)cc1`, the result in test [1], in test [2], in [3], in [4], in test [7] and in test [8] was inactive. Moreover, the outcome in test [10], in test [11], in test [12], in test [14], in [15] and in test [16] was inactive. Further, the inhibition in test [5] is 95% (active); in test [6] it was 60% (active); in [9], 38% (active); in test [13], 23.7% (active).
On to `Nc1c2c(nc3ccccc13)N(c1ccccc1)CC2`, for which the result in [1], in test [2], in [3], in [4], in test [6] and in test [7] was inactive. Besides, the outcome in [8], in test [10], in test [11], in test [12], in test [14] and in test [15] was inactive. Also, the outcome in test [16] was inactive. Moreover, the inhibition is 77% (active) in [5], 26% (active) in [9] and 31.2% (active) in test [13].
As to `CCC(C)[C@H](Nc1nc(-c2ccccc2)nc2c1oc1ccccc12)C(=O)O` (stereo not given in full), the result in test [1], in [2], in test [3], in test [4], in test [6] and in test [7] was inactive. Further, the result in test [8], in test [9], in test [10], in test [11], in test [12] and in [13] was inactive. The outcome in [14], in test [15] and in [16] was inactive. Moreover, the inhibition in [5] was 89% (active).
For `CCn1cc(CN2CCCC(CO)(Cc3cccc(Cl)c3)C2)cn1` (stereo not given), the result in [1], in test [2], in [3], in [4], in [6] and in test [7] was inactive. Also, the result in [8], in [9], in test [10], in test [11], in test [12] and in test [14] was inactive. For the same compound, the outcome in test [15] and in test [16] was inactive. Also, the inhibition in test [5] is 94% (active); in test [13] it was 38.8% (active).
Regarding `CCOC(=O)c1c(NC(=O)C2CCCCC2C(=O)O)sc2c1CCCCC2` (stereo not given), the result in [1], in test [2], in test [3], in [4], in test [6] and in [7] was inactive. Further, the outcome in [8], in test [9], in test [10], in test [11], in test [12] and in test [14] was inactive. Also, the outcome in [15] and in [16] was inactive. For the same compound, the results for the inhibition in test [5] and in [13] were 80% (active) and 42.6% (active), respectively.
